According to PubChem BioAssay (NCATS):
Records with an inconclusive call do not appear. The source made the active and inactive calls. Calls follow the shape of the full dose curve.

Assays:
[1] = Primary qHTS for inhibitors of SARS-S pseudo-typed particle cell entry (AID 1479145); conditions: SARS-S pseudotyped particle cell entry, luciferase reporter; series mostly up to 57.1 µM; also: nearly all actives have a fitted effect of over 45% in size
[2] = Primary qHTS for Huh7 cytotoxicity: counterscreen for inhibitors of MERS-S pseudotyped particle cell entry (AID 1479147); conditions: cell viability read-out; series mostly up to 57.1 µM
[3] = Primary qHTS for inhibitors of MERS-S pseudo-typed particle cell entry (AID 1479149); conditions: MERS-S pseudotyped particle entry, luciferase; series mostly up to 57.1 µM; also: nearly all actives have a fitted effect of over 60% in size
[4] = Primary qHTS for Vero E6 cytotoxicity: counterscreen for inhibitors of SARS-S pseudo-typed particle cell entry (AID 1479150); conditions: cell viability; series mostly up to 57.1 µM
% is scaled to controls: 0 for no effect and ±100 for the full control effect.

CCCCCC1Nc2cc(C(F)(F)F)c(S(N)(=O)=O)cc2S(=O)(=O)N1 (centres undefined)
inactive: Potency [1] | Potency [2] | Potency [3] | Potency [4]

N[C@H]1CN(c2c(F)cc3c(=O)c(C(=O)O)cn(C4C[C@@H]4F)c3c2Cl)CC12CC2 (some centres undefined)
inactive: Potency [1] | Potency [2] | Potency [3] | Potency [4]

O=C1OC2(c3ccccc31)c1cc(I)c(O)c(I)c1Oc1c2cc(I)c(O)c1I
inactive: Potency [1] | Potency [2] | Potency [3] | Potency [4]

N[C@@H](CSSC[C@H](N)C(=O)O)C(=O)O
inactive: outcome [1] inactive [at 0.573 µM] | activity change, negative = cytotoxicity [2] 2.73% [at 0.573 µM] | outcome [3] inactive [at 0.573 µM] | activity change, negative = cytotoxicity [4] 4.84% [at 0.573 µM]

Brc1c(NC2=NCCN2)ccc2nccnc12
inactive: Potency [1] | Potency [2] | Potency [3] | Potency [4]

CCCCC(=O)O[C@]1(C(=O)CO)[C@@H](C)C[C@H]2[C@@H]3CCC4=CC(=O)C=C[C@]4(C)[C@@]3(F)[C@@H](O)C[C@@]21C
inactive: Potency [1] | Potency [2] | Potency [3] | Potency [4]

O=C(CCCN1CCN(c2ccccn2)CC1)c1ccc(F)cc1
inactive: Potency [1] | Potency [2] | Potency [3] | Potency [4]

C[N+]12CCC(CC1)C(OC(=O)C(O)(c1ccccc1)c1ccccc1)C2 (centres undefined)
inactive: Potency [1] | Potency [2] | Potency [3] | Potency [4]

CC1=C(CC(=O)O)c2cc(F)ccc2/C1=C\c1ccc(S(C)=O)cc1 (centres undefined)
inactive: Potency [1] | Potency [2] | Potency [3] | Potency [4]

Cc1c(F)cc2c(=O)c(C(=O)O)cn3c2c1CCC3C (centres undefined)
inactive: Potency [1] | Potency [2] | Potency [3] | Potency [4]

O=C(O)CCC(=O)OC[C@@H](NC(=O)C(Cl)Cl)[C@H](O)c1ccc([N+](=O)[O-])cc1
inactive: Potency [1] | Potency [2] | Potency [3] | Potency [4]
